We go through 7 compounds from PubChem BioAssay (NCATS).

Records with an inconclusive call do not appear. Activity calls are given as the source filed them. Unless noted, the call rests on the fitted dose curve. Some results are limits rather than exact numbers.

Test [1] has as its target Lysosomal acid glucosylceramidase (Homo sapiens) (UniProt P04062). Briefly: Glucocerebrosidase-p2 (AID 348; in the data active means potency below about 10 µM; further: potency means the concentration at half of the fitted maximal effect). As to conditions: purified GBA, blue fluorogenic substrate, 40 min. The essentials: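 Normal human glucocerebrosidase (0.2 nM) with blue fluorogenic substrate (80 uM final) in citrate/phosphate pH 5.9 with 10mM sodium taurocholate, 0.01% tween-20; 40 min RT, NaOH/glycine stop; fluorescence Ex 365/Em 440; AC50 from a titration from 0.6 nM upwards.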

Test [2] is described as follows: AP1 Signaling Pathway (AID 357; active means well fitted curve in either direction with a large enough effect, not every such curve was filed as active;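 further: ME-180 reporter cells stimulated with EGF at its EC50 level; on the % scale 0 is the no-effect control and ±100 the full control effect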). As to conditions: ME-180 AP-1-bla reporter, EGF-induced, beta-lactamase ratio, 5 h; at 7.69 µM (top of the series) unless noted. The gist of the method:
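A ratiometric CCF4 readout (405 nm excitation; 460 and 530 nm emission) quantified AP-1-driven beta-lactamase in ME-180 cells after 5 h with compound and EC50 EGF; AC50 values were derived for activators and inhibitors.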

Test [3] has as its target Cytochrome P450 1A2 (Homo sapiens) (UniProt P05177). The test is described as follows: p450-cyp1a2 (AID 410). Further: potency means the concentration at half of the fitted maximal effect.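 On activity change, negative = inhibition: -100% = full effect of reference inhibitor.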 As to conditions: recombinant CYP1A2, luciferin-ME demethylation, luminescence; series mostly up to 57 µM. The essentials:
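Read-out is luminescence from luciferin produced by CYP1A2 demethylation of Luciferin-ME (100uM, at Km). Detection reagent stopped the 60 min NADPH-dependent reaction; signals were normalized to 57 uM furafylline.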

A short description of test [4]: Stat Signaling Pathway (AID 446; active means well fitted curve in either direction with a large enough effect, not every such curve was filed as active;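 further: ME-180 cervical cancer cells given 40 pM IL-6 alongside compound; SIE-controlled beta-lactamase reporter measured as 460/530 nm FRET emission ratio; on the % scale 0 is the no-effect control and ±100 the full control effect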). As to conditions: ME-180 (cervical carcinoma) SIE beta-lactamase reporter, IL-6 stimulated, 5 h; at 7.69 µM (top of the series) unless noted. The essentials:
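Emission at 460 and 530 nm (excitation 405 nm) reports SIE-controlled beta-lactamase in ME-180 cells. Cells received compound with 40 pM IL-6 for 5 hrs at 37 C; data scaled between 300 pM IL-6 and 125 nM JAK-inhibitor controls.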

For test [5], the target named is Glucocorticoid receptor (Homo sapiens) (UniProt P04150). The test is described as follows: GR-EFC Redistribution (AID 451). Further: potency means the concentration at half of the fitted maximal effect. As to conditions: CHO-K1 GR-EFC translocation, beta-gal luminescence, 2 h. The gist of the method:
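CHO-K1 cells stably expressing nuclear-localized β-gal enzyme acceptor and GR fused C-terminally to the enzyme donor fragment; ligand-driven nuclear translocation restores β-gal by complementation. Compounds titrated up to 46 uM final, 2 h at 37 °C; luminescence read.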

For test [6], the target named is Mitogen-activated protein kinase 10 (Mus musculus) (UniProt Q61831). The test is described as follows: JNK3 AlphaScreen Assay (AID 530; active means well fitted curve in either direction with a large enough effect, not every such curve was filed as active;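 further: kinase came from lysate of stimulated human HepG2 cells; on the % scale 0 is the no-effect control and ±100 the full control effect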). As to conditions: JNK3 lysate, c-Jun phosphorylation; series mostly up to 57.1 µM. The essentials: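 Biotinylated GST-cJun(1-79) served as substrate for JNK3 in HepG2 lysates stimulated with IL-1beta and TNF-alpha. ATP was 10 uM final, pH 7.6. Ser73 phosphorylation was quantified by AlphaScreen (680 nm excitation).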

Test [7] has as its target 3',5'-cyclic-AMP phosphodiesterase 4B (Homo sapiens) (UniProt Q07343). The test is described as follows: qHTS Assay for Inhibitors of PDE-IV (AID 607; active means well fitted activation curve with a large enough effect in the main read-out, with a control signal flat, not every such curve was filed as active; further: % of control where 0% means no effect). Particulars: HEK293 ACTOne CNG channel cells, membrane potential fluorescence; series mostly up to 22.9 µM. The gist of the method: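 The readout is membrane depolarisation from a cAMP-sensing CNG channel, detected with a potential dye at ex 535/em 590. Cells were HEK293-derived (endogenous PDE-IV) at 1000 cells/well, titrated up to 22.9 uM final.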
On the technique in general: qHTS replaces the single test concentration by a dilution series.

Test [8] concerns the target Cytochrome P450 3A4 (Homo sapiens) (UniProt P08684). The test is described as follows: qHTS Assay for Inhibitors and Substrates of Cytochrome P450 3A4 (AID 884; active means well fitted curve in the direction sought with a large enough effect; an effect the other way counts as inactive or inconclusive; further: nearly all actives have a fitted effect of over 50% in size; further: potency means the concentration at half of the fitted maximal effect). As to conditions: recombinant CYP3A4, Luciferin-PPXE luminescence; series mostly up to 57.1 µM. The gist of the method:
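Luminescent readout of luciferin produced by CYP3A4 (20 nM) dealkylation of Luciferin-PPXE, 25 uM (its KM). NADPH-driven reaction ran 60 min at RT after 10 min compound preincubation; data scaled to 57 uM ketoconazole as 100% inhibition.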

The target is the same in test [9]. Briefly: qHTS Assay for Activators of Cytochrome P450 3A4 (AID 885; active means well fitted curve in the direction sought with a large enough effect; an effect the other way counts as inactive or inconclusive; further: nearly all actives have a fitted effect of over 65% in size; further: potency means the concentration at half of the fitted maximal effect). Particulars: recombinant CYP3A4, Luciferin-PPXE luminescence, 60 min; series mostly up to 57.1 µM. The gist of the method:
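Activators are scored by enhanced luminescence from CYP3A4 conversion of luciferin-PPXE (25uM, equal to KM) to luciferin, after 60 min at RT with an NADPH-regenerating system.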

A short description of test [10]: qHTS Assay for Lipid Storage Modulators (AID 1519). As to conditions: Drosophila S3 cells, BODIPY lipid droplet/cell ratio, laser cytometry, cells loaded with oleic acid; for activity change, negative = inhibition: at 57.5 µM (top of the series). The essentials:
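Cells seeded at 5,000 per well were treated with compounds over a concentration series and loaded with oleic acid (400 uM, as added). Lipid droplet fluorescence (488 nm excitation, 500-530 nm channel) was read by laser-scanning cytometry and normalized to 20 uM Triacsin C.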

A short description of test [11]: Primary qHTS for small molecule stabilizers of the endoplasmic reticulum resident proteome: Secreted ER Calcium Modulated Protein (SERCaMP) assay (AID 1508630; active means well fitted curve in the direction sought with a large enough effect; an effect the other way counts as inactive or inconclusive; further: on the % scale 0 is the no-effect control and ±100 the full control effect). Particulars: SH-SY5Y GLuc-SERCaMP (Gaussia luciferase released on ER calcium loss) secretion, thapsigargin, luminescence; series mostly up to 38.4 µM. The gist of the method:
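The SH-SY5Y reporter protocol was run at 3 concentrations up to 38.3 uM (primary) or 11 concentrations (follow-up): 16 h compound, 100 nM thapsigargin for 4 h, then extracellular luciferase luminescence.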

Test [12] addresses Cytochrome P450 2C19 (Homo sapiens) (UniProt P33261). Briefly: qHTS Assay for Inhibitors and Substrates of Cytochrome P450 2C19 (AID 899; active means well fitted curve in the direction sought with a large enough effect; an effect the other way counts as inactive or inconclusive; further: potency means the concentration at half of the fitted maximal effect; nearly all actives have a fitted effect of over 60% in size). As to conditions: recombinant CYP2C19, luciferin-H EGE luminescence; series mostly up to 57.1 µM. The essentials:
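Human CYP2C19 (5nM) with Luciferin-H EGE at 10uM (its KM) in 50mM KPO4 was preincubated with compound for 10 min at 37C. NADPH regeneration started a 60 min 37C reaction. Luciferin was read by luminescence, normalized to 57uM ketoconazole.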

Setting [13] is: measured here: cell count channel max response.
Where [14] appears, read: measured here: lipid channel max response.

Sequence of 3',5'-cyclic-AMP phosphodiesterase 4B (Homo sapiens) (Q07343 whole entry, looked up): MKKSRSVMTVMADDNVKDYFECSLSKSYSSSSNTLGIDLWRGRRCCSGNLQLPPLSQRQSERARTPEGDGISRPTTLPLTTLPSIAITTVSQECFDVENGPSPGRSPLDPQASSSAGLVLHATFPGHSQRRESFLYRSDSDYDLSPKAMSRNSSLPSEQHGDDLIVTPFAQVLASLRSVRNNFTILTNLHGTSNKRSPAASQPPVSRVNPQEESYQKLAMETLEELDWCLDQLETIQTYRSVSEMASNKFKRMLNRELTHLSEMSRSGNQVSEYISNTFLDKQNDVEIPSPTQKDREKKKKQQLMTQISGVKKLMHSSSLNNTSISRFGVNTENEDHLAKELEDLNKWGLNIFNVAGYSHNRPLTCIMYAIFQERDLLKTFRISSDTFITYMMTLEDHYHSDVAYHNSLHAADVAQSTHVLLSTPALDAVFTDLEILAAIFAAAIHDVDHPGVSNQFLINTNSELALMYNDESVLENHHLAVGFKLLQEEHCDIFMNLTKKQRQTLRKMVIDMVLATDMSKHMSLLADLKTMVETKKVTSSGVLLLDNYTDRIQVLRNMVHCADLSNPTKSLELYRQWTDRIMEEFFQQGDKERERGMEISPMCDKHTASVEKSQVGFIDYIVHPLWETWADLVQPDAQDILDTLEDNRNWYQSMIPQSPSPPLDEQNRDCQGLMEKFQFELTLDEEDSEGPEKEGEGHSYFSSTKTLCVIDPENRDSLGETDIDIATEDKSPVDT
Sequence of Cytochrome P450 1A2 (Homo sapiens) (P05177 whole entry, looked up): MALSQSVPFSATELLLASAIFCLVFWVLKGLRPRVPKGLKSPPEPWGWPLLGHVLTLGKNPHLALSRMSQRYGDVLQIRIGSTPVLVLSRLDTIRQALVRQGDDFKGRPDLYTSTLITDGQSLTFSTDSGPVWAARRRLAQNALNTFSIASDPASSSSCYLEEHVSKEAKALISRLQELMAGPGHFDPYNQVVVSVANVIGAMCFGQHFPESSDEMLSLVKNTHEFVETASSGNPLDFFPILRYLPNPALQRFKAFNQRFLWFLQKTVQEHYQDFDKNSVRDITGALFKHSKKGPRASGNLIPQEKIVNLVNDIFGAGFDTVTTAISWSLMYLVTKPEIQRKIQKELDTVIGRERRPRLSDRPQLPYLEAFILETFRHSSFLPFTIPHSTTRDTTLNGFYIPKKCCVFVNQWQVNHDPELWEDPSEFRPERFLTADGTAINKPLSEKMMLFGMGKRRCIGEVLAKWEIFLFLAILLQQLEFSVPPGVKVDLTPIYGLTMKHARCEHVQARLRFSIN
Sequence of Cytochrome P450 3A4 (Homo sapiens) (P08684 whole entry, looked up): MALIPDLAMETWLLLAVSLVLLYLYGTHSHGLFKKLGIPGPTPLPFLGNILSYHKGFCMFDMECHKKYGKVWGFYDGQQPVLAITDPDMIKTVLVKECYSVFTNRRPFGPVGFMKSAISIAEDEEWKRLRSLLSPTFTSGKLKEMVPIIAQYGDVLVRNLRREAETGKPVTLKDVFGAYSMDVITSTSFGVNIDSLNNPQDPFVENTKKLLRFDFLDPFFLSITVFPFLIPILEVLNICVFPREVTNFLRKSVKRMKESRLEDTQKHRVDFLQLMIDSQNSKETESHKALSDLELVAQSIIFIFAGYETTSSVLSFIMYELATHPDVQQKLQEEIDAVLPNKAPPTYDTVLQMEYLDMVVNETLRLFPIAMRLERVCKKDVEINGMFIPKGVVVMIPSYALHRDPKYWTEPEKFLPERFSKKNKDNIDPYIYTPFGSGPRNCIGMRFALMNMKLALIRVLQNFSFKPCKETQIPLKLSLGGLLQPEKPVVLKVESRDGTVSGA
Sequence of Glucocorticoid receptor (Homo sapiens) (P04150 whole entry, looked up, the tested form may be a part): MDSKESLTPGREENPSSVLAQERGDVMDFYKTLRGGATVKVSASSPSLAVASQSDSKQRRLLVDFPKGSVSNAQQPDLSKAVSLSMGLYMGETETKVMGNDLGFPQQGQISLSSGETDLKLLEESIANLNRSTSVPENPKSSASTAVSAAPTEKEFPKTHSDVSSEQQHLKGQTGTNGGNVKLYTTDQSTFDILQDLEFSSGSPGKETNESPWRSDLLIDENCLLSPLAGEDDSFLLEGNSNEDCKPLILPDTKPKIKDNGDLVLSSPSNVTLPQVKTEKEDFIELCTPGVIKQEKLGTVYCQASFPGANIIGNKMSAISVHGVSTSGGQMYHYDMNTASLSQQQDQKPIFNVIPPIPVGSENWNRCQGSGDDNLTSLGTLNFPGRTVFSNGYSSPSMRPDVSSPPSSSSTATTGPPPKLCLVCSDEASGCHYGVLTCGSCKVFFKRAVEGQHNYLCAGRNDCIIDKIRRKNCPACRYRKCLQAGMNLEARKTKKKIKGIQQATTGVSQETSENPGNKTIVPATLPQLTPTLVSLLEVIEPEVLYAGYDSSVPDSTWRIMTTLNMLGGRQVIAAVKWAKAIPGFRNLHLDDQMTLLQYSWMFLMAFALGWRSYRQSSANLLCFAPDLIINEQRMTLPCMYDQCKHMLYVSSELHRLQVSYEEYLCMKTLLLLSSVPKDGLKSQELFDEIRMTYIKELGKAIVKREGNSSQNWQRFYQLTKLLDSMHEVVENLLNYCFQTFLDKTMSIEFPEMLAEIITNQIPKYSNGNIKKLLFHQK
Sequence of Lysosomal acid glucosylceramidase (Homo sapiens) (P04062 whole entry, looked up): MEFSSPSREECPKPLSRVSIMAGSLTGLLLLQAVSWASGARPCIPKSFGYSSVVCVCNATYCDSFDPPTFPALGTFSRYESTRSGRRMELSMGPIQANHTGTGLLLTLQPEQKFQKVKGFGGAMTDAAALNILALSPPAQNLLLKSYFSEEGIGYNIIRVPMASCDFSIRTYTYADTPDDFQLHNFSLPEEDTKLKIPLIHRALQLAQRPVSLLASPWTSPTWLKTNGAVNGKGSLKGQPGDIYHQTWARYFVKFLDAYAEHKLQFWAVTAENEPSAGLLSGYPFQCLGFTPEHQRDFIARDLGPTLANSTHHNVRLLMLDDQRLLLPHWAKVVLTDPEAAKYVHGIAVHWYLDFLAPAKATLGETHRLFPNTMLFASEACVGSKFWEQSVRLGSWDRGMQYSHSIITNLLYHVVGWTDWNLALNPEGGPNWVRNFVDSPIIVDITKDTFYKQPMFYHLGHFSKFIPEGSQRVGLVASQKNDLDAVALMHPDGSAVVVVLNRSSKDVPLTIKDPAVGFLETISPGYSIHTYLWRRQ
Sequence of Cytochrome P450 2C19 (Homo sapiens) (P33261 whole entry, looked up): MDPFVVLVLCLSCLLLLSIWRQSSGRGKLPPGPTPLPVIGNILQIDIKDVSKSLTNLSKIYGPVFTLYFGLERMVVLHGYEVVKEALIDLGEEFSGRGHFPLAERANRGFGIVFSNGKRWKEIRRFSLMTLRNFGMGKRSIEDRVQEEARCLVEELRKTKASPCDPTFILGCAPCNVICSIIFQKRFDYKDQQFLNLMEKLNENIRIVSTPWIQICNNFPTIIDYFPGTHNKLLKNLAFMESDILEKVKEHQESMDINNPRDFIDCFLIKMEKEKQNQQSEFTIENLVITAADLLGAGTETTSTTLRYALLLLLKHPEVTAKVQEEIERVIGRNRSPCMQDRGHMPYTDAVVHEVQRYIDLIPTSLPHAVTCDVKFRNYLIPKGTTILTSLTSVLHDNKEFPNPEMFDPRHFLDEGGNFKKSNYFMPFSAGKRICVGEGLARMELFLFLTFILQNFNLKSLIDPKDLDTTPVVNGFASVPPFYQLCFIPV

In the case of `Cn1cccc1C(=O)N1CCC2(CC1)CCN(C(c1ccccc1)c1ccccc1)CC2`, the Potency in [1] was > 11.4 µM (inactive); in test [3] it was 5.01 µM (active); in [5], > 46 µM (inactive); in test [9], 15.8 µM (active). For the same compound, the activity change, negative = inhibition in test [2] is -3.6% (inactive); in test [10], -19.5% (inactive). The activity, negative = inhibition in test [4] is -4.66% (inactive). For the same compound, the Potency entry in test [6], in test [7] and in [8] was “inactive” in each case. Besides, the max response in [10] (setting [13]) was 11.8%; in test [10] (setting [14]) it was -8.47%. Further, the outcome in test [11] was inactive.

As to `COC(=O)N1CCC2(CC1)CN(c1ccccc1)C2`, the Potency in test [1] is > 11.4 µM (inactive); in [5] it was > 46 µM (inactive); in test [12], 6.31 µM (active). Besides, the activity change, negative = inhibition in test [2] was -2.49% (inactive); in [10], -0.409% (inactive). In addition, the Potency entry in [3], in test [6], in [7] and in test [8] was “inactive” throughout. In [4], the activity, negative = inhibition is 8.16% (inactive). For the same compound, the max response amounted to 4.45% in [10] (setting [13]) and 2.93% in test [10] (setting [14]). Besides, in test [11], the result was inactive.

For the compound `Cn1cccc1C(=O)N1CCC2(CCCN(Cc3ccc(C#N)cc3)C2)CC1`, the Potency in test [1] is > 11.4 µM (inactive); in test [3], 12.6 µM (active); in test [5], > 46 µM (inactive). Further, the activity change, negative = inhibition in [2] was 10.6% (inactive); in test [10], 1.29% (inactive). Besides, the activity, negative = inhibition in test [4] was -1.12% (inactive). In addition, the Potency entry in [6], in [7] and in test [9] was “inactive” in each case. The max response in test [10] (setting [13]) is 17.2%; in test [10] (setting [14]), 18.2%. Further, the outcome in test [11] was inactive.

For `COc1ccc(C(=O)N2CCC3(CCCN(CC(C)C)C3)CC2)cc1`, the Potency is > 11.4 µM (inactive) in test [1] and > 46 µM (inactive) in test [5]. Also, the activity change, negative = inhibition in test [2] was -7.24% (inactive); in test [10], 2.63% (inactive). For the same compound, the Potency result in test [3], in [6], in [7] and in test [9] was “inactive” in each case. Besides, the activity, negative = inhibition in test [4] was -5.73% (inactive). Moreover, the max response in test [10] (setting [13]) came out at 21.1%; in test [10] (setting [14]), 26.9%. Moreover, the outcome in test [11] was inactive.

As to `COc1ccc(C(=O)N2CCC3(CCCN(Cc4ccccc4OC)C3)CC2)cc1`, the results for the Potency in test [1] and in [5] were > 11.4 µM (inactive) and > 46 µM (inactive), respectively. Further, the values for the activity change, negative = inhibition in [2] and in [10] were 0.332% (inactive) and -0.879% (inactive), respectively. The Potency entry in [3], in test [6], in test [7] and in test [9] was “inactive” in each case. For the same compound, in [4], the activity, negative = inhibition is -6.54% (inactive). For the same compound, the max response in [10] (setting [13]) is -8.51%; in test [10] (setting [14]), -6.45%. The result in test [11] was inactive.

For the compound `COc1ccc(NC(=O)N2CCCC3(CCN(S(=O)(=O)c4ccccc4)CC3)C2)cc1`, the Potency in [1] was > 11.4 µM (inactive); in test [5], > 46 µM (inactive); in test [8], 7.94 µM (active). The activity change, negative = inhibition in [2] was -4.9% (inactive); in [10] it was 2.57% (inactive). The Potency result in test [3], in test [6], in [7] and in [9] was “inactive” throughout. The activity, negative = inhibition in test [4] is -19% (inactive). Also, the results for the max response in test [10] (setting [13]) and in test [10] (setting [14]) were 6.07% and 10.9%, respectively. The outcome in test [11] was inactive.

In the case of `O=C(Nc1ccccc1)N1CCCC2(CCN(S(=O)(=O)c3ccccc3)CC2)C1`, the values for the Potency in test [1], in [3] and in [5] were > 11.4 µM (inactive), 15.8 µM (active) and > 46 µM (inactive), respectively. Also, the activity change, negative = inhibition in [2] is -18.5% (inactive); in [10] it was 0.932% (inactive). Further, the activity, negative = inhibition in test [4] is -7.13% (inactive). Besides, the Potency entry in test [6], in [7] and in test [9] was “inactive” each time. Besides, the max response in test [10] (setting [13]) stood at 19.2%; in [10] (setting [14]) it was 22%. For the same compound, the outcome in test [11] was inactive.
